One may read the AC50 as the midpoint of the concentration-response curve, whichever way the signal moves.

Values joined by “and” are separate entries in the source; they are usually repeats but may differ in a detail not shown here. Equal values may be shown once. Active and inactive are the calls of the source. The calls were made as follows: active = hit-call score of the fitted dose curve at least 0.9, where 1 is the maximum; inactive = score below 0.9.

Read-out in this experiment: Monocyte Chemoattractant Protein-1 (MCP1), CCL2 (gene 6347)
Briefly: BSK_3C_MCP1: BioMAP Diversity Plus: 3C Assay for Monocyte Chemoattractant Protein-1 (MCP1) Biomarker Activity (AID 2283017). The settings on record: primary human endothelial cells (HUVEC); actives raise or lower the signal. On the procedure:
BSK_3C is a cell-based, multiplexed-readout assay that uses umbilical vein endothelium, a human vascular primary cell, with measurements taken at 24 hours after chemical dosing in a 96-well plate.BSK_3C_MCP1 is an assay component measured in the BSK_3C assay. It measures MCP-1 antibody related to regulation of gene expression using ELISA technology.Data from the assay component BSK_3C_MCP1 was analyzed into 1 assay endpoint. This assay endpoint, BSK_3C_MCP1, was analyzed with bidirectional fitting relative to DMSO as the negative control and baseline of activity. Using a type of binding reporter, gain or loss-of-signal activity can be used to understand changes in the signaling as they relate to the gene CCL2. Furthermore, this assay endpoint can be referred to as a primary readout, because this assay has produced multiple assay endpoints where this one serves a signaling function. To generalize the intended target to other relatable targets, this assay endpoint is annotated to the cytokine intended target family, where the subfamily is chemotactic factor.
The levels of cell surface (or secreted, indicated by the prefix "s") biomarker endpoints were measured by ELISA. Overt cytotoxicity to cells in confluent adherent cultures (all systems other than the BT system) was assessed by measuring total protein levels using sulforhodamine B (SRB) staining in parallel cultures at the time of biomarker measurements, indicated as SRB endpoints. For proliferation assays for adherent cell types, individual cell types are cultured at sub-confluence and relative cell numbers quantified by SRB staining at time points optimized for each system (48 h: 3C and CASM3C systems; 72 h: BT and HDF3CGF systems; 96 h: SAg system). SRB was performed by staining cells with 0.1% SRB after fixation with 10% TCA and reading wells at 560 nm.Viability and proliferation of PBMC (T cells) was quantified by Alamar Blue reduction for the SAg and BT systems. For PBMC viability (referred to as PBMC Cytotoxicity within the assay endpoint names), cells were plated (75,000/well in a 96-well plate) and then chemical samples added for 1 h before addition of activators, SEB and TSST-1 (20 ng/mL final concentration each). Cells were incubated for 90 h. Then, Alamar Blue (20 uL/well) (Invitrogen, Cat DAL1100) was added for 6 h, and the plates were read with a fluorescence microplate reader at 546/580 nm (excitation/emission). For PBMC proliferation, cells were plated and activated as above but incubated for only 16 h prior to addition of Alamar Blue. Plates were read after 6 h.
On to `CCCCC(CC)CN1C(=O)C2C3C=CC(C3)C2C1=O` (stereo not given), for which the outcome was inactive.

On to `CC1(C)C(C=C(Cl)Cl)C1C(=O)OCc1cccc(Oc2ccccc2)c1` (stereo not given), for which the result was inactive.

In the case of `S=C([S-])NCCNC(=S)[S-].[Mn+2]`, the result was inactive.

Turning to `O=C(c1ccc(O)cc1O)c1ccc(O)cc1O`, the outcome was inactive.

Consider `COc1c(Cl)ccc(Cl)c1C(=O)O`, for which the outcome was inactive.

For `CCN(Cc1c(F)cccc1Cl)c1c([N+](=O)[O-])cc(C(F)(F)F)cc1[N+](=O)[O-]`, the result was inactive.

As for `COC(=O)c1ccccc1S(=O)(=O)NC(=O)Nc1nc(OC(F)F)cc(OC(F)F)n1`, the result was inactive.

Take `CC(=O)S[C@@H]1CC2=CC(=O)CC[C@]2(C)[C@H]2CC[C@@]3(C)[C@@H](CC[C@@]34CCC(=O)O4)[C@H]12`: the half-maximal activity concentration (AC50) was 27.7 µM (active).

With `CCC(O)=C1C(=O)CC(C(=O)O)CC1=O` (stereo not given), the result was inactive.

Turning to `CCOC(=O)C(C)Oc1ccc(Oc2cnc3cc(Cl)ccc3n2)cc1` (stereo not given), the outcome was inactive.

As to `COC(=O)c1ccccc1C(=O)O`, the outcome was inactive.

For `COC(=O)c1c(Cl)nn(C)c1S(=O)(=O)NC(=O)Nc1nc(OC)cc(OC)n1`, the result was inactive.

As to `Oc1ccc(C(c2ccc(O)cc2)C(Cl)(Cl)Cl)cc1`, the half-maximal activity concentration (AC50) was 29.1 µM (active).

As to `N#CSCSc1nc2ccccc2s1`, the AC50 was 5.23 µM (active) and 12.1 µM (active).

In the case of `O=C(O)C1(C(=O)Nc2ccc(Cl)cc2Cl)CC1`, the result was inactive.

For the compound `COC(=O)c1ccc(I)cc1S(=O)(=O)NC(=O)Nc1nc(C)nc(OC)n1`, the outcome was inactive.

For the compound `CSC(=O)c1cccc2nnsc12`, the result was inactive.

For the compound `CCOC(=O)C(C)Oc1ccc(Oc2nc3ccc(Cl)cc3o2)cc1` (stereo not given), the AC50 is 20 µM (active).

Turning to `CC(C)(c1ccc(O)cc1)c1ccc(O)cc1`, the result was inactive.

On to `N[C@@H](Cc1cc(I)c(Oc2ccc(O)c(I)c2)c(I)c1)C(=O)O`, for which the outcome was inactive.

In the case of `CCCN(CCC)c1c([N+](=O)[O-])cc(C(F)(F)F)c(N)c1[N+](=O)[O-]`, the AC50 is 29.4 µM (active).

Consider `C[C@]12C[C@H](O)[C@H]3[C@@H](CCC4=CC(=O)CC[C@@]43C)[C@@H]1CC[C@@H]2C(=O)CO`, for which the outcome was inactive.

With `CCOC(=O)NCCOc1ccc(Oc2ccccc2)cc1`, the concentration at half-maximal activity (AC50) is 28.5 µM (active).

As for `C=CCOC(Cn1ccnc1)c1ccc(Cl)cc1Cl` (stereo not given), the outcome was inactive.

Regarding `CCCOC(=O)c1ccc(C(=O)OCCC)nc1`, the result was inactive.

For `c1ccc(Nc2ccccc2)cc1`, the outcome was inactive.

With `CCCCOC(=O)C(C)Oc1ccc(Oc2ccc(C(F)(F)F)cn2)cc1` (stereo not given), the outcome was inactive.

For `c1ccc2[nH]c(-c3cscn3)nc2c1`, the result was inactive.

As for `C[C@]12CC[C@@H]3c4ccc(O)cc4C[C@@H](CCCCCCCCCS(=O)CCCC(F)(F)C(F)(F)F)[C@H]3[C@@H]1CC[C@@H]2O` (stereo not given in full), the outcome was inactive.

For `CC(=O)[C@H]1CC[C@H]2[C@@H]3CCC4=CC(=O)CC[C@]4(C)[C@H]3CC[C@]12C`, the concentration at half-maximal activity (AC50) was 8.12 µM (active).

For `CCCN(CCC)C(=O)SCC`, the result was inactive.

Consider `CCCCOCCOCCOCc1cc2c(cc1CCC)OCO2`, for which the outcome was inactive.

For `O=C(O)c1ccccc1`, the outcome was inactive.

For the compound `S=C(S)NCCNC(=S)S.[Mn+2].[S-]C([S-])=NCCN=C([S-])[S-].[Zn+2]`, the outcome was inactive.

As for `CCC(C)OC(=O)N1CCCCC1CCO` (stereo not given), the result was inactive.

Regarding `C#C[C@]1(O)CC[C@H]2[C@@H]3CCC4=CC(=O)CC[C@@H]4[C@H]3CC[C@@]21CC`, the outcome was inactive.

For `CC(C)CCCCCCc1ccc(O)cc1`, the AC50 is 9.8 µM (active).

As to `CCCCOC(=O)[C@@H](C)Oc1ccc(Oc2ccc(C(F)(F)F)cn2)cc1`, the result was inactive.

Take `CCN(CC)C(=O)c1cccc(C)c1`: the outcome was inactive.

Regarding `CCCOC(=O)NCCCN(C)C`, the result was inactive.

The values above are taken from PubChem BioAssay (EPA / NIEHS).
